# Bioassay records (PubChem BioAssay)
# An excerpt weighted towards active compounds, which were near 0.8% of everything screened.
# PI4K2A block = PI4K2A (human) kinase inhibition; 420,000 tested, 0.13% active; purified PI4K2A, ADP-Glo luminescence, 1 h; hits give low values; Q9BTU6; activity change, negative = inhibition, % at 76.9 µM; in the data active means activity change below about -50%; inconclusive means mostly about -30% to -49%
#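 PI4K2A activity was measured by ADP-Glo luminescence: enzyme (4 ug/mL stock) and phosphatidylinositol (1.2 mM stock) in Tris pH 7.5/MgCl2/EGTA/Triton X-100 buffer were reacted with ATP (300 microM stock) for one hour at ambient temperature.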
# PGK inhibitor = inhibitors of T. brucei phosphoglycerate kinase. P07378. PGK/GAPDH coupled, Kinase-Glo luminescence, 60 min. Potency, µM (highest dose often 57.5 µM), actives largely listed as inhibitors. 380,000 tested, 0.043% active; further: nearly all actives have a fitted effect of over 60% in size
# Target sequence (P07378 whole entry, looked up): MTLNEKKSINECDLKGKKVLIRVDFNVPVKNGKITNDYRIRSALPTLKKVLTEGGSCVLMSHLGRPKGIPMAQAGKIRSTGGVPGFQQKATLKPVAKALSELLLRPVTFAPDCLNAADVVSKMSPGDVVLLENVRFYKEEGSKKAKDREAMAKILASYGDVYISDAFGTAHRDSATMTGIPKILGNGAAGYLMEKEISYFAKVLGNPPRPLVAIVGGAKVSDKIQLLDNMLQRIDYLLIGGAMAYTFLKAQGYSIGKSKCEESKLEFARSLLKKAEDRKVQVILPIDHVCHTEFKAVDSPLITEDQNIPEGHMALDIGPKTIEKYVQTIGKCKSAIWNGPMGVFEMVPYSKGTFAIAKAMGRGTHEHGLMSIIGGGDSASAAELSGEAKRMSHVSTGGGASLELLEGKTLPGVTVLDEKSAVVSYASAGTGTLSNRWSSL
#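 Luminescent ATP detection (Kinase-Glo Plus) follows a 60-minute room-temperature incubation, with wells lacking PGK as controls. Buffer: 100 mM TEA (pH 7.6), 5 mM MgCl2, 0.01% Tween-20. Coupling enzyme GAPDH (100 nM final) supplies unstable 1,3-BPG in-well.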
# APEX1 inh = blocks human APE1 abasic DNA cleavage; AID 2517; 350,000 tested, 0.35% active; recombinant APE1, TAMRA/BHQ-2 abasic DNA cleavage fluorescence; Potency, µM (doses to about 65.8 µM), usual class: inhibitors; further: nearly all actives have a fitted effect of over 55% in size
# Target sequence (P27695 whole entry, looked up): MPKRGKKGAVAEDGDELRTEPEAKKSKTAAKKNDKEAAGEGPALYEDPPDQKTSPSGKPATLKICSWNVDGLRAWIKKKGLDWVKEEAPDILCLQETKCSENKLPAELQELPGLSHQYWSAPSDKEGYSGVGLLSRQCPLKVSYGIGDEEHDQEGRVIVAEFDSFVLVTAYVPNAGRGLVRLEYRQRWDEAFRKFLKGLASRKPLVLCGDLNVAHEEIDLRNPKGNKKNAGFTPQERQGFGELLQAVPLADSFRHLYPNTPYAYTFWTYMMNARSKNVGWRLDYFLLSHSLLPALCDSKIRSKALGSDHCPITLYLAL
#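 Step 1: APE1 (0.75 nM) with compound, 15 min RT. Step 2: add 50 nM fluorophore/quencher THF duplex. Step 3: three fluorescence reads 60 s apart (525/598 nm); read 3 minus read 1 = reaction progress.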
# FEN1 inh = blocks human flap endonuclease 1. P39748. Recombinant FEN1 flap cleavage, fluorescence, 15 min. Potency, µM (titrated, usually from 114 µM), hits mostly inhibitors. 390,000 tested, 0.35% active. AID 588795; further: nearly all actives have a fitted effect of over 65% in size
#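 Concentration–response screening of FEN1 (10 nM): 15 min compound preincubation at room temperature, reaction started with 50 nM substrate and read at 0 and 15 min. Corrected, normalized data were fitted by a four-parameter Hill equation.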
# TDP1 block = blocks human tyrosyl-DNA phosphodiesterase 1. 350,000 tested, 0.28% active. Q9NUW8. AID 485290. recombinant TDP1, AlphaScreen DNA substrate cleavage. Potency, µM (titrated, usually from 130 µM), usual class: inhibitors; further: nearly all actives have a fitted effect of over 40% in size
#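 E. coli-derived human Tdp1, 1 nM final. Cpd preinc 15 min RT; substrate 15 nM final, 5 min RT; AS bead mix 10 ug/ml final, 10 min RT. Signal loss = tyrosine-FITC cleavage. No-enzyme wells = max signal.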
# Tb PFK inh-1 = inhibitors of T. brucei phosphofructokinase; O15648; T. brucei PFK, ADP-Glo luminescence; Potency, µM (doses to about 57.5 µM), most hits filed as inhibitors; 330,000 tested, 0.17% active; AID 485367; further: nearly all actives have a fitted effect of over 60% in size
#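 1.25 nM PFK with 0.5 mM F6P and 0.1 mM ATP in 0.1 M TEA pH 8.0, 5 mM MgCl2, incubated 45 min at room temperature; ADP measured by ADP-Glo luminescence; compounds titrated up to 57 uM.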
# TbPFK ATP = inhibits T. brucei PFK measured by ATP depletion; Tb PFK enzyme, ATP depletion, Kinase-Glo Plus luminescence; 1,100 tested, 47% active; Potency, µM (doses to about 57.5 µM); shares compounds with Tb PFK inh-1; calls by dose curve; further: nearly all actives have a fitted effect of over 60% in size
# Tb PFK inh-2 = validation of T. brucei phosphofructokinase inhibitors; shares compounds with Tb PFK inh-1; purified T. brucei PFK, ADP-Glo luminescence, 45 min; Potency, µM (top dose mostly 57.5 µM), actives largely listed as inhibitors; 1,100 tested, 41% active; AID 504637; further: nearly all actives have a fitted effect of over 60% in size
# Numbers stand for hits; . = inactive; ? = inconclusive; / = no result shown; ! = a repeat was not active; [ ] = dose if it differs, or a comment. Unless noted, the call rests on the fitted dose curve; in most records, active means well fitted curve in the direction sought with a large enough effect; inconclusive means small, poorly fitted or top-dose-only effect, or another doubt; inactive means no such curve, though single readings can be large; an effect the other way counts as inactive or inconclusive.
SMILES,PI4K2A block,PGK inhibitor,APEX1 inh,FEN1 inh,TDP1 block,Tb PFK inh-1,TbPFK ATP,Tb PFK inh-2
CCCOc1ccc(/C(O)=C2/C(=O)C(=O)N(CCCn3ccnc3)C2c2ccc(C)o2)cc1 (configuration not stated),.,.,.,.,/,?,?,30µM
C[C@@H]1O[C@@H](O[C@H]2CC[C@]3(C=O)C4CC[C@]5(C)[C@@H](C6=CC(=O)OC6)CC[C@]5(O)[C@@H]4CC[C@]3(O)C2)[C@H](O)[C@H](O)[C@H]1O (some centres not stated),/,/,.,/,.,/,/,/
CC[C@H]1C[C@@H]2C[C@H]3c4[nH]c5ccc(OC)cc5c4CCN(C2)[C@@H]13,.,/,/,/,/,/,/,/
ClCC(Cl)CCl,/,/,.,/,.,/,/,/
O=[N+]([O-])c1cccc(CN2CCN(Cc3ccc(Cl)cc3)CC2)c1,.,.,.,.,.,.,/,/
Cc1cc(NS(=O)(=O)c2ccc(NC(=O)Cc3ccc(Cl)c(Cl)c3)cc2)no1,.,.,.,.,.,1.2µM,0.426µM,0.757µM
CC(=O)Nc1ccc(NC(=O)Cn2nc([N+](=O)[O-])c(Br)c2C)cc1,.,.,.,.,.,12µM,19µM,30.1µM
Cc1ccc([N+](=O)[O-])[c]2c1[O][Hg]2,.,/,/,/,/,/,/,/
Cc1nc([N+](=O)[O-])c(Br)n1Cc1ccc(Cl)c(Cl)c1,.,.,.,.,.,21µM,?,?
O=C(CSc1ccsc1[N+](=O)[O-])Nc1cc(F)ccc1F,.,?,.,?,.,?,6.7µM,?
Cc1c(Br)c([N+](=O)[O-])nn1CC(=O)Nc1ccc2nc3n(c(=O)c2c1)CCCC3,.,.,.,.,.,?,23.9µM,?
CC(=O)c1ccc(NC(=O)N2CCN(c3cccc(Cl)c3)CC2)cc1,.,.,.,.,.,21µM,21µM,?
CCOC(=O)c1ccc(N=Cc2c(O)n(-c3ccccc3F)c(=S)[nH]c2=O)cc1,.,.,.,?,.,.,/,/
CCOP(=S)(OCC)SCSC(C)(C)C,/,/,.,/,.,/,/,/
C[C@@H]1O[C@@H](O[C@@H]2C=C3CC[C@@H]4[C@@H](CC[C@]5(C)[C@H](c6ccc(=O)oc6)CC[C@@]45O)[C@@]3(C)CC2)[C@H](O)[C@H](O)[C@H]1O,/,/,/,.,/,/,/,/
Cc1c(Br)c([N+](=O)[O-])nn1CC(=O)Nc1ccccn1,.,.,.,.,.,19µM,19µM,?
CCCCCCCCCCCCCC(=O)O[C@@H]1[C@@H](C)[C@@]2(O)[C@H](C=C(CO)C[C@]3(O)C(=O)C(C)=C[C@@H]23)[C@@H]2C(C)(C)C12OC(C)=O (some centres not stated),/,/,.,/,.,/,/,/
COC(=O)/C(C#N)=C(/Nc1ccc(F)c(Cl)c1)C(F)(F)F,.,.,.,.,/,27µM,12µM,27µM
CCN(C(=O)COC(=O)Cc1ccccc1)c1c(N)n(Cc2ccccc2)c(=O)[nH]c1=O,.,.,.,.,.,.,/,/
O=C(CSc1ccccn1)N1CCN(c2cccc(Cl)c2)CC1,.,.,.,.,.,?,?,?
O=[N+]([O-])c1ccc(NCc2ccc3c(c2)OCO3)cc1,.,.,.,.,.,6µM,4.8µM,12µM
C=C(C)C(N)=O,/,/,.,/,.,/,/,/
O=C(/C=C/c1ccc(S(=O)(=O)NCc2ccco2)cc1)NCc1cccc(Cl)c1,.,.,.,.,.,27µM,21µM,27µM
COC(=O)C1=C(c2ccc(S(C)(=O)=O)cc2)C[C@@H]2CC[C@H]1N2C(=O)NCc1ccco1,.,.,/,.,/,/,/,/
O=C1CN2CCOC2(c2ccccc2Cl)c2cc(Cl)ccc2N1 (configuration not stated),.,/,/,/,/,/,/,/
SMILES,PI4K2A block,PGK inhibitor,APEX1 inh,FEN1 inh,TDP1 block,Tb PFK inh-1,TbPFK ATP,Tb PFK inh-2
O=C1CC(=O)N(c2cccc(Cl)c2)C(=O)N1,.,/,.,.,.,.,/,/
CCOC(=O)c1ccc(NC(=O)c2sc3nc4c(cc3c2N)N2CCC4CC2)cc1,.,.,/,.,.,/,/,/
CCCOc1ccc(N2CC(C(=O)Nc3ccccc3F)CC2=O)cc1 (configuration not stated),.,.,.,.,.,.,/,/
ClCCN(CCCl)/C(=C\c1ccccc1)c1ccnc2ccccc12,/,/,/,.,/,/,/,/
Cc1nc2ccc(NC3=NCCCCC3)cc2s1,.,.,.,.,.,11µM,8.5µM,6.7µM
COC1=CC(=O)O[C@H](/C=C/c2ccc3c(c2)OCO3)C1,/,/,.,/,.,/,/,/
CCOC(=O)c1[nH]c(C)c(/C(O)=C2\C(=O)C(=O)N(CCCn3ccnc3)C2c2ccncc2)c1C (configuration not stated),.,.,.,.,.,24µM,12µM,27µM
COc1ccc(C(=O)Cn2c(NCCO)nc3ccccc32)cc1,.,.,.,.,.,.,/,/
COC(=O)CC1(CC(=O)OC)C(=O)N(c2ccccc2)C(=O)N(c2ccccc2)C1=O,.,.,.,.,/,.,/,/
CCCCOCCOP(=O)(OCCOCCCC)OCCOCCCC,/,/,.,/,.,/,/,/
C[C@H]1O[C@@H](O[C@H]2[C@@H](O)C[C@H](O[C@H]3[C@@H](O)C[C@H](O[C@H]4CC[C@]5(C)C6CC[C@]7(C)[C@@H](C8=CC(=O)OC8)CC[C@]7(O)C6CC[C@@H]5C4)O[C@@H]3C)O[C@@H]2C)C[C@H](O)[C@@H]1O (some centres not stated),/,/,.,/,.,/,/,/
COc1cc2c(cc1OC)-c1c(OC)c(OC)c(CO)c3c1C(C2)N(C)CC3 (configuration not stated),/,/,.,/,.,/,/,/
Cc1ccc(-n2c(C)cc(/C=C3/C(=O)NC(=O)N(Cc4ccco4)C3=O)c2C)cc1,.,.,?,.,.,.,/,/
O=c1c2ccccc2sn1-c1cc(S(=O)(=O)N2CCOCC2)ccc1N1CCOCC1,.,.,.,32µM!,.,13µM,?,21µM
O=C(CC1SC(=O)N(c2ccccc2)C1=O)Nc1ccc(Br)cc1 (configuration not stated),.,.,.,.,.,19µM,?,?
Cc1cc(C)c2c(=O)n(CC(=O)Nc3ccc(Br)c(C)c3)sc2n1,.,.,.,?,/,13µM,2.7µM,3µM
C[C@]12CC[C@@H]3c4ccc(O)c(O)c4CC[C@H]3[C@@H]1CC[C@@H]2O,.,.,.,?,.,13.5µM,7.57µM,13.5µM
CN1CCN(c2ccc([N+](=O)[O-])c(Sc3ccccn3)c2)CC1,.,.,.,.,.,.,/,/
Cc1cccc(C)c1NC(=O)CN1CCCC1=O,.,/,/,/,/,/,/,/
O=c1c2ccccc2sn1-c1cc(S(=O)(=O)N2CCOCC2)ccc1N1CCCC1,.,.,.,.,.,9.5µM,?,?
